From PubChem BioAssay (NCATS)
Several values for one entry are separate records, joined by “and”; a condition that tells them apart may be missing. Equal entries are not always repeated. Records with an inconclusive call do not appear. Some structures have more than one record in an assay (separate samples or runs), and their calls can disagree. Activity calls are given as the source filed them. Unless noted, calls follow the shape of the dose curve; as a rule, active = well fitted curve in the direction sought with a large enough effect; inconclusive = small, poorly fitted or top-dose-only effect, or another doubt; inactive = no such curve, though single readings can be large; an effect the other way counts as inactive or inconclusive.

Legend:
[1] = qHTS assay for cell viability of HEK293 cells (AID 743288); settings: ATP luminescence (CellTiter-Glo), 18 h; max response: stronger effect = lower value; also: nearly all actives have a fitted effect of over 50% in size; also: potency is read from the fitted curve at half-maximal effect; as to max response: % is scaled to controls: 0 for no effect and ±100 for the full control effect
Procedure, shortened: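 Environmental chemicals tested in qHTS format against parental HEK293 cells; 18 h treatment, 37 C; read-out ATP luminescence (CellTiter-Glo), 30 min RT development.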

[2] = Cell Viability - HUV-EC-C (AID 542);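 also: cells exposed to compound for 40 hours; nearly all actives have a fitted effect of over 35% in size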; also: potency is read from the fitted curve at half-maximal effect
Procedure, shortened: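 Decrease in cellular ATP, quantified by luciferase luminescence, reflects toxicity in normal human vascular endothelial HUV-EC-C cells given compound for 40 hr in complete culture medium. Values are AC50s from concentration-response curves.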

[3] = Cell Viability - H-4-II-E (AID 543);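 also: cells exposed to compound for 40 hours; nearly all actives have a fitted effect of over 35% in size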; also: potency is read from the fitted curve at half-maximal effect
Procedure, shortened: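 Here, cytotoxicity is measured in the rat hepatoma line H-4-II-E as loss of intracellular ATP after 40 hr compound treatment, detected by luciferase luminescence.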

[4] = Cell Viability - SH-SY5Y (AID 544); settings: SH-SY5Y neuroblastoma cell viability; viability change, negative = cytotoxic: at 92.2 µM (top of the series);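 also: cells exposed to compound for 40 hours; nearly all actives have a fitted effect of over 55% in size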; also: potency is read from the fitted curve at half-maximal effect;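 as to viability change, negative = cytotoxic: 0% = DMSO alone and -100% = 100 µM tamoxifen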
Procedure, shortened: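 Cytotoxicity is scored as a concentration-dependent fall in intracellular ATP in human SH-SY5Y cells treated 40 hr in complete culture medium. Potency is expressed as AC50 from a Hill equation fit.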

[5] = Cellular Toxicity (caspase-3) SHSY5Y (AID 657)
Procedure, shortened: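 Luminescent caspase-3/7 readout (aminoluciferin release) in SH-SY5Y cells after 16 h compound exposure in complete medium. Activity scaled between DMSO basal and 10 uM staurosporine as 100%; concentration-response fitted to Hill equation for AC50.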

[6] = Cellular Toxicity (caspase-3) Renal Proximal Tubule (AID 667); settings: renal proximal tubule cells; at 91.7 µM (top of the series) unless noted;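 also: cells exposed to compound for 16 hours at 37 °C before detection; 0% = DMSO basal and 100% = 10 µM staurosporine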
Procedure, shortened: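 Luminescent caspase 3/7 signal from peptide-aminoluciferin cleavage measures apoptosis in freshly isolated rat kidney proximal tubule cells after 16 h compound exposure. Concentration-response data are normalized to DMSO and 10 uM staurosporine, and AC50 values come from Hill equation fits.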

[7] = Cell Viability - LYMP1-002 - Assay at 16 hr (AID 948); also: potency is read from the fitted curve at half-maximal effect
Procedure, shortened: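 LYMP1-002 human lymphoblastoid cells, 2500/well; 5 hr 37 C; cpd 16 hr 37 C; CellTiter-Glo 30 min RT; luminescence (ATP). Concentration-response, Hill-fit AC50. Pos ctrl tetraoctylammonium bromide.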

[8] = MultiTox-Fluor Cytotoxicity Assay - LYMP1-003 - Dead Cells (AID 961); also: nearly all actives have a fitted effect of over 70% in size; also: potency is read from the fitted curve at half-maximal effect
Procedure, shortened: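 Dead-cell protease release, detected as bis-AAF-R110 fluorescence at 485/520 nm, was measured in LYMP1-003 cells after 16 h compound treatment at 37 C. AC50 values came from Hill-modeled qHTS curves normalized to DMSO (0%) and 15 uM tetraoctylammonium bromide (100%).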

[9] = Cell Viability - LYMP1-003 - Assay at 40 hr (AID 964); also: nearly all actives have a fitted effect of over 60% in size; also: potency is read from the fitted curve at half-maximal effect
Procedure, shortened: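 This qHTS cytotoxicity screen treats human lymphoblastoid cells (LYMP1-003) with compounds for 40 hr and quantifies cellular ATP via luciferase luminescence.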

[10] = Cell Viability - LYMP2-005 (AID 967); also: potency is read from the fitted curve at half-maximal effect
Procedure, shortened: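 Steps: seed 2500 LYMP2-005 cells/well, incubate 5 h at 37 C, add compound, incubate 24 h at 37 C, add CellTiter-Glo, wait 30 min at RT, read luminescence. Concentration-response data fitted to Hill equation for AC50.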

[11] = Cell Viability - LYMP2-008 (AID 980); also: nearly all actives have a fitted effect of over 60% in size; also: potency is read from the fitted curve at half-maximal effect
Procedure, shortened: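 Acute cytotoxicity is scored as concentration-dependent loss of cellular ATP in a human lymphoblastoid line after 24 hr treatment at 37 C. ATP is quantified by luciferase luminescence.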

[12] = Cell Viability - LYMP1-002 - Assay at 24 hr (AID 993); also: potency is read from the fitted curve at half-maximal effect
Procedure, shortened: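 qHTS, LYMP1-002 lymphoblastoid, 24 h cpd, 37 C, CellTiter-Glo ATP luminescence; AC50 via Hill eq.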

[13] = Cell Viability - LYMP1-002 - Assay at 40 hr (AID 994); also: nearly all actives have a fitted effect of over 60% in size; also: potency is read from the fitted curve at half-maximal effect;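 as to viability change, negative = cytotoxic: 0% = DMSO only and full inhibition = 92 µM tetraoctylammonium bromide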
Procedure, shortened: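 Viability in the human lymphoblastoid line was measured as intracellular ATP via CellTiter-Glo after 40 hr compound exposure. Tetraoctylammonium bromide served as positive control.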

[14] = qHTS assay for small molecule agonists of the antioxidant response element (ARE) signaling pathway measured by Nrf2-dependant transcriptional activity - cell viability counter screen (AID 720653; active = well fitted curve in the direction sought with a large enough effect in the repeat runs; an effect the other way counts as inactive or inconclusive; also: potency is read from the fitted curve at half-maximal effect; as to max response: % is scaled to controls: 0 for no effect and ±100 for the full control effect); settings: ARE-bla HepG2 viability, CellTiter-Glo ATP luminescence, 16 h; max response: stronger effect = lower value
Procedure, shortened: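 ARE-bla HepG2 cells (2,000/well) rested 5 hrs at 37C/5% CO2, then exposed to compounds in DMSO for 16 hrs. Viability was read in the same wells as intracellular ATP by luminescence, 30 min at room temperature after reagent addition.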

[15] = Cell Viability - LYMP2-001 (AID 921); also: nearly all actives have a fitted effect of over 70% in size; also: potency is read from the fitted curve at half-maximal effect
Procedure, shortened: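 CellTiter-Glo luminescence (intracellular ATP) after 24 hr compound exposure at 37 C, 2500 lymphoblastoid cells/well in complete medium. AC50 fitted with standard Hill equation; tetraoctylammonium bromide positive control.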

[16] = Cell Viability - LYMP2-009 (AID 968); also: nearly all actives have a fitted effect of over 55% in size; also: potency is read from the fitted curve at half-maximal effect
[17] = Cell Viability - LYMP2-011 (AID 969);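 also: cells exposed to compound for 24 hours; nearly all actives have a fitted effect of over 60% in size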; also: potency is read from the fitted curve at half-maximal effect;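 as to viability change, negative = cytotoxic: 0% = DMSO only and full inhibition = 92 µM tetraoctylammonium bromide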
Procedure, shortened: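 Acute toxicity is scored as a concentration-dependent drop in intracellular ATP of a human lymphoblastoid line after 24 hr treatment. Values are AC50s modeled with the Hill equation.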

[18] = Cell Viability - LYMP2-017 (AID 972);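 also: cells exposed to compound for 24 hours at 37 °C; nearly all actives have a fitted effect of over 55% in size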; also: potency is read from the fitted curve at half-maximal effect
Procedure, shortened: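 Steps: plate 2500 lymphoblastoid cells per well; incubate 5 hr at 37 C; add compound across a concentration series and incubate 24 hr at 37 C; add CellTiter-Glo and read luminescence after 30 min at room temperature; fit Hill curves for AC50.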

[19] = Cell Viability - LYMP2-019 (AID 973); also: nearly all actives have a fitted effect of over 55% in size; also: potency is read from the fitted curve at half-maximal effect
Procedure, shortened: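 Cells plated at 2500/well and allowed 5 hr at 37 C before compound addition. After 24 hr incubation, CellTiter-Glo reagent was added, plates sat 30 min at room temperature, and luminescence was recorded.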

[20] = Cell Viability - LYMP2-023 (AID 975); also: potency is read from the fitted curve at half-maximal effect
Procedure, shortened: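 Concentration-dependent drop in intracellular ATP measures acute cytotoxicity in a human lymphoblastoid line treated for 24 hours in complete culture medium. AC50 values are taken from Hill-equation fits of qHTS data.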

O=[N+]([O-])c1ccccc1Cl
inactive: max response [1] -0.622% and -10.4%

C(=NC1CCCCC1)=NC1CCCCC1
active: Potency [3] 1.26 µM | Potency [11] 50.1 µM | Potency [14] 7.94 µM
inactive: Potency [2] | Potency [4] | Potency [5] | caspase-3 activation [6] 5.14% | Potency [7] | Potency [8] | Potency [9] | Potency [10] | Potency [12] | Potency [13]

Oc1c(Cl)cc(Cl)cc1Cl
inactive: max response [14] -6.96% and -8.43% | max response [1] -4.3% and -11%

O=C(CCl)c1ccccc1
inactive: Potency [5] | caspase-3 activation [6] -4.24% | Potency [13] | max response [14] -32.5% and -9.07% | max response [1] -16%
active: Potency [3] 15.8 µM | Potency [4] 7.94 µM | Potency [15] 7.94 µM | Potency [7] 79.4 µM | Potency [8] 31.6 µM | Potency [10] 10 µM | Potency [16] 10 µM | Potency [17] 12.6 µM | Potency [18] 10 µM | Potency [19] 10 µM | Potency [20] 12.6 µM | Potency [11] 12.6 µM | Potency [1] 35.5 µM

COP(=O)(OC)O/C(=C\Cl)c1cc(Cl)c(Cl)cc1Cl
active: viability change, negative = cytotoxic [4] -89.6%
inactive: Potency [3] | caspase-3 activation [6] 2.58% [at 91.7 µM, primary cells freshly taken from rat, solvent-only wells 0%, staurosporine 100%] | Potency [15] | Potency [7] | Potency [8] | Potency [9] | Potency [16] | Potency [17] | Potency [19] | Potency [20] | Potency [11] | Potency [12] | Potency [13] | max response [14] -14.8% | max response [1] -7.38%

Cc1ccc2ccccc2c1C
inactive: max response [14] 9.36% | max response [1] 5.03%

Nc1ccccc1C(=O)OCCc1ccccc1
inactive: Potency [2] | Potency [3] | Potency [4] | Potency [5] | caspase-3 activation [6] -20.4% | Potency [15] | Potency [7] | Potency [8] | Potency [9] | Potency [10] | Potency [16] | Potency [17] | Potency [18] | Potency [19] | Potency [20] | Potency [11] | Potency [12] | Potency [13]

O=[N+]([O-])c1cc(C(F)(F)F)cc([N+](=O)[O-])c1Cl
inactive: Potency [2] | Potency [5] | caspase-3 activation [6] 6.02% [at 91.7 µM, primary cells freshly taken from rat, solvent-only wells 0%, staurosporine 100%] | Potency [7] | Potency [8] | Potency [9] | Potency [10] | Potency [12] | Potency [13] | max response [14] 4.67%
active: Potency [15] 25.1 µM | Potency [16] 31.6 µM | Potency [17] 39.8 µM | Potency [18] 31.6 µM | Potency [19] 31.6 µM | Potency [20] 39.8 µM | Potency [11] 39.8 µM

[CH3][Hg][Cl]
active: Potency [2] 15.8 µM | Potency [3] 5.01 µM | Potency [4] 2.51 µM | Potency [15] 1.58 µM | Potency [7] 39.8 µM | Potency [9] 50.1 µM | Potency [16] 5.01 µM | Potency [17] 3.98 µM | Potency [18] 3.16 µM | Potency [19] 5.01 µM | Potency [20] 5.01 µM | Potency [11] 5.01 µM | Potency [12] 39.8 µM | Potency [14] 25.1 µM | Potency [1] 39.8 µM
inactive: caspase-3 activation [6] -5.2%

O=C1C2(Cl)C3(Cl)C4(Cl)C(Cl)(Cl)C5(Cl)C3(Cl)C1(Cl)C5(Cl)C24Cl (configuration not stated)
inactive and 39.8 µM (active): Potency [15]
inactive: Potency [5] | caspase-3 activation [6] -3.9% | max response [1] -22.6% and -16.2%
active: Potency [2] 31.6 µM and 63.1 µM | Potency [3] 31.6 µM and 50.1 µM | Potency [4] 31.6 µM | viability change, negative = cytotoxic [4] -93.4% | Potency [7] 39.8 µM | Potency [8] 31.6 µM and 39.8 µM | Potency [9] 25.1 µM and 50.1 µM | Potency [10] 39.8 µM | Potency [16] 50.1 µM | Potency [17] 63.1 µM | Potency [18] 50.1 µM | Potency [19] 50.1 µM | Potency [20] 50.1 µM | Potency [11] 50.1 µM | Potency [12] 31.6 µM and 79.4 µM | Potency [13] 25.1 µM and 50.1 µM

CN(C)c1ccc(N=O)cc1
inactive: Potency [2] | Potency [5] | caspase-3 activation [6] -9.93%
active: Potency [3] 6.31 µM | Potency [4] 1.26 µM | Potency [15] 0.631 µM | Potency [7] 7.94 µM | Potency [8] 3.98 µM | Potency [9] 3.98 µM | Potency [10] 0.794 µM | Potency [16] 1 µM | Potency [17] 2 µM | Potency [18] 1 µM | Potency [19] 1 µM | Potency [20] 1.26 µM | Potency [11] 1.26 µM | Potency [12] 3.98 µM | Potency [13] 6.31 µM | Potency [1] 39.8 µM

Oc1c(Br)c(Br)c(Br)c(Br)c1Br
active: Potency [3] 50.1 µM
inactive: Potency [2] | Potency [5] | caspase-3 activation [6] 1.89% | Potency [15] | Potency [7] | Potency [8] | Potency [9] | Potency [10] | Potency [16] | Potency [17] | Potency [18] | Potency [19] | Potency [20] | Potency [11] | Potency [12] | Potency [13] | max response [14] -1.75% | max response [1] -15.8%

O=C(O)C1C(C(=O)O)C2(Cl)C(Cl)=C(Cl)C1(Cl)C2(Cl)Cl (configuration not stated)
inactive: Potency [2] | Potency [3] | Potency [4] | Potency [5] | caspase-3 activation [6] -21% [at 91.7 µM, primary cells freshly taken from rat, solvent-only wells 0%, staurosporine 100%] | Potency [15] | Potency [7] | Potency [8] | Potency [9] | Potency [10] | Potency [16] | Potency [17] | Potency [18] | Potency [19] | Potency [20] | Potency [11] | Potency [12] | Potency [13] | max response [14] 5.57% | max response [1] 0.0125%

Cc1ccc(O)cc1C
inactive: max response [14] -2.94% | max response [1] 6.02%

CCCCCCCCn1sccc1=O
active: Potency [2] 25.1 µM | Potency [3] 12.6 µM | Potency [4] 3.98 µM | Potency [15] 2 µM | Potency [7] 15.8 µM | Potency [8] 7.94 µM | Potency [9] 25.1 µM | Potency [10] 3.98 µM | Potency [16] 5.01 µM | Potency [17] 6.31 µM | Potency [18] 3.98 µM | Potency [19] 3.98 µM | Potency [20] 6.31 µM | Potency [11] 7.94 µM | Potency [12] 12.6 µM | Potency [13] 15.8 µM | Potency [14] 50.1 µM
inactive: Potency [5] | caspase-3 activation [6] -21.1%
